Test results reported in the antibiotic and cytotoxicity screens of Wong et al. (2023).
The campaign covered roughly 39,000 compounds. About 1,500 (3.8%) were called active. The entries come from a sample that favours actives as a whole.

tested on: HSkMC (human skeletal muscle cells); test: cytotoxicity call (relative viability < 0.9); conditions: 10 µM

SMILES	cytotoxicity call
C[C@H]1CN([C@@H](C)CO)C(=O)c2cccc(NC(=O)Nc3ccccc3)c2O[C@H]1CN(C)Cc1ccc(-c2ccccc2)cc1	inactive
Cc1ccc(S(=O)(=O)N(C)C[C@@H]2Oc3ccc(NS(=O)(=O)c4cccs4)cc3CC(=O)N([C@@H](C)CO)C[C@@H]2C)cc1	inactive
COc1ccc(CN(C)C[C@@H]2Oc3c(NC(=O)Nc4ccc(C(F)(F)F)cc4)cccc3C(=O)N([C@H](C)CO)C[C@H]2C)cc1	active
Cc1noc(C)c1NC(=O)Nc1ccc2c(c1)C(=O)N([C@@H](C)CO)C[C@H](C)[C@@H](CN(C)Cc1ccc3c(c1)OCO3)OCCCC[C@@H](C)O2	inactive
O=C(C[C@@H]1C[C@@H]2c3cc(NC(=O)c4ccc5c(c4)OCO5)ccc3O[C@@H]2[C@@H](CO)O1)NCc1ccc(Oc2ccccc2)cc1	active
C[C@H](CO)N1C[C@H](C)[C@H](CN(C)C)Oc2ccc(NC(=O)Cc3cn(C)c4ccccc34)cc2CC1=O	inactive
C[C@H]1CN([C@@H](C)CO)C(=O)Cc2cc(NC(=O)Nc3ccccc3)ccc2O[C@H]1CN(C)Cc1ccc(Oc2ccccc2)cc1	active
C[C@@H]1CN([C@@H](C)CO)C(=O)Cc2cc(NC(=O)CCN3CCOCC3)ccc2O[C@H]1CN(C)S(=O)(=O)c1cccs1	inactive
C[C@@H]1CN([C@@H](C)CO)C(=O)c2cc(NC(=O)Nc3ccc(F)cc3)ccc2O[C@@H]1CN(C)C(=O)Nc1ccc(C(F)(F)F)cc1	active
O=C(CCCCCNC(=O)OCc1ccc(CO[C@H]2C[C@@H](c3csc4ccccc34)C=C(C(=O)N3CCN(Cc4ccccc4)CC3)O2)cc1)NO	inactive
CCCN1C[C@H](C)[C@@H](O)[C@](C)(O)[C@@H](CC)OC(=O)[C@H](C)[C@@H](O[C@H]2C[C@@](C)(OC)[C@@H](O)[C@H](C)O2)[C@H](C)[C@@H](O[C@@H]2O[C@H](C)C[C@H](N(C)C)[C@H]2O)[C@](C)(O)C[C@H]1C	inactive
C[C@@H]1CN([C@@H](C)CO)C(=O)c2cc(NS(=O)(=O)c3cn(C)cn3)ccc2O[C@H]1CN(C)C(=O)Nc1ccc2c(c1)OCO2	inactive
C[C@@H]1CN([C@@H](C)CO)C(=O)c2cc(NC(=O)Nc3ccc(C(F)(F)F)cc3)ccc2O[C@H]1CN(C)Cc1ccc(C(F)(F)F)cc1	active
O=C(C[C@@H]1CC[C@H]2[C@@H](COC[C@@H](O)CN2C(=O)Nc2cccc(F)c2)O1)NCCCN1CCOCC1	inactive
Cc1ccc(S(=O)(=O)N(C)C[C@@H]2Oc3ccc(NC(=O)c4ccncc4)cc3C(=O)N([C@H](C)CO)C[C@H]2C)cc1	inactive
C[C@@H]1CN([C@H](C)CO)C(=O)c2cccc(NC(=O)C3CC3)c2O[C@H]1CN(C)S(=O)(=O)c1cn(C)cn1	inactive
C[C@@H]1CN([C@H](C)CO)C(=O)CCCn2cc(nn2)CO[C@H]1CN(C)C(=O)Nc1ccccc1C(F)(F)F	inactive
C[C@@H]1CN([C@H](C)CO)C(=O)Cc2cc(NS(=O)(=O)c3cccs3)ccc2O[C@H]1CN(C)S(=O)(=O)c1ccc(F)cc1	inactive

SMILES	cytotoxicity call
Cc1noc(C)c1NC(=O)N(C)C[C@@H]1OCCCC[C@@H](C)Oc2ccc(NC(=O)Nc3cccc4ccccc34)cc2C(=O)N([C@H](C)CO)C[C@@H]1C	inactive
C[C@@H]1CN([C@@H](C)CO)S(=O)(=O)c2ccc(C#Cc3ccccc3)cc2O[C@H]1CN(C)C(=O)Cc1ccccn1	inactive
COc1ccc(NC(=O)Nc2ccc3c(c2)CC(=O)N([C@@H](C)CO)C[C@@H](C)[C@@H](CN(C)Cc2ccc(Oc4ccccc4)cc2)O3)cc1	inactive
COCCCNC(=O)[C@@]1(Sc2ccc(C)cc2)CC(=O)N(Cc2ccccc2C(F)(F)F)[C@@H]1c1ccc(CO)cc1	inactive
C[C@@H]1CN([C@H](C)CO)C(=O)Cc2cc(NC(=O)CCN3CCOCC3)ccc2O[C@@H]1CN(C)C(=O)Nc1ccccc1	inactive
Cc1noc(C)c1S(=O)(=O)Nc1ccc2c(c1)CC(=O)N([C@@H](C)CO)C[C@@H](C)[C@H](CN(C)S(=O)(=O)c1ccccc1)O2	inactive
Cc1ccc(S(=O)(=O)Nc2ccc3c(c2)C(=O)N([C@@H](C)CO)C[C@@H](C)[C@H](CN(C)Cc2ccc(-c4ccccc4)cc2)O3)cc1	inactive
Cc1ccc(S(=O)(=O)Nc2ccc3c(c2)C(=O)N([C@@H](C)CO)C[C@H](C)[C@H](CN(C)Cc2ccc(C(F)(F)F)cc2)O3)cc1	inactive
C[C@@H]1CCCCO[C@@H](CN(C)CC2CC2)[C@@H](C)CN([C@H](C)CO)C(=O)c2cc(NC(=O)Nc3cccc4ccccc34)ccc2O1	inactive
C[C@H]1CCCCO[C@H](CN(C)Cc2ccc(Cl)c(Cl)c2)[C@@H](C)CN([C@@H](C)CO)C(=O)c2cc(NS(=O)(=O)c3ccccc3)ccc2O1	inactive
C[C@H]1CN([C@@H](C)CO)C(=O)Cc2cc(NC(=O)CCC(F)(F)F)ccc2O[C@H]1CN(C)S(=O)(=O)c1cccs1	inactive
COc1ccc(S(=O)(=O)Nc2ccc3c(c2)C(=O)N([C@@H](C)CO)C[C@@H](C)[C@@H](CN(C)Cc2ccc(Cl)c(Cl)c2)OCCCC[C@@H](C)O3)cc1	active
C[C@H]1CN([C@@H](C)CO)C(=O)c2cc(C#Cc3ccccc3)cnc2O[C@H]1CN(C)C(=O)CCN1CCCCC1	inactive
C[C@@H]1CCCCO[C@@H](CN(C)S(=O)(=O)c2ccc(Cl)cc2)[C@@H](C)CN([C@@H](C)CO)C(=O)c2cc(NC(=O)Nc3cccc4ccccc34)ccc2O1	inactive
C[C@@H]1CCCCO[C@@H](CN(C)S(=O)(=O)c2ccc(Cl)cc2)[C@@H](C)CN([C@H](C)CO)C(=O)c2cc(NC(=O)Nc3cccc4ccccc34)ccc2O1	inactive
C[C@@H]1CCCCO[C@@H](CN(C)S(=O)(=O)c2ccc(F)cc2)[C@@H](C)CN([C@@H](C)CO)C(=O)c2cc(NS(C)(=O)=O)ccc2O1	inactive
CCO[C@H]1OC(C(=O)N2CCN(C)CC2)=C[C@@H](c2coc3ccccc3c2=O)[C@@H]1CCCOC(=O)NCCCCCC(=O)NO	inactive
